According to PubChem BioAssay AID1745845 (National Center for Advancing Translational Sciences (NCATS), 2022):
Values joined by “and” are separate entries in the source; they are usually repeats but may differ in a detail not shown here. Equal values may be shown once. The campaign covered roughly 360,000 compounds. About 2,600 (0.72%) were called active. Not shown: some 5% with an inconclusive outcome. Shown is part of a subset that was picked to be rich in actives. Entries that show only a call come without a potency. Values without a mark were called inactive. Calls follow the shape of the dose curve; as a rule, active = well fitted inhibition curve with a large enough effect; inconclusive = small, poorly fitted or top-dose-only effect; inactive = no such curve, though single readings can be large or run the other way.

assay: Primary qHTS for Inhibitors of ATXN expression; settings: HEK-293 ATXN2-luciferase reporter, luminescence, 24 h; series mostly up to 57 µM; also: nearly all actives have a fitted effect of over 55% in size
From the text: University of Utah School of Medicine, Salt Lake City, Utah
Spinocerebellar ataxia type 2 (SCA2) is a multisystem neurodegenerative disease caused by a dominantly acting mutation leading to expansion of a polyQ domain in the ataxin-2 protein (ATXN2). SCA2 patients develop progressive ataxia and later lose function in other neuronal systems. Prominent parkinsonian signs develop in some patients. Like many neurodegenerative disorders, no symptomatic or disease-modifying treatments are known.
The primary objective of the proposed research is to identify compounds inhibiting ATXN2 expression and to test them for efficacy in SCA2 mouse models. We have developed a cell-based assay paired with an in vivo mouse model using identical luciferase expression constructs. This approach takes advantage of an ATXN2-luciferase transgene, with the luciferase gene flanked by the upstream and downstream portions of the ATXN2 gene. Here we describe a 5-7 dose quantitative high thoroughput screen (qHTS) for compounds lowering ATXN2 expression. We screened the NIH Molecular Libraries Small Molecule Repository (MLSMR) and NCGC's mechanistically annotated (MIPE) and drug repurposing (NPC) collections of compounds for lowering expression of an ATXN2-luciferase reporter in HEK-293 cells. The assay is a multiplexed cell viability assay to ensure target reduction in the absence of cytotoxicity. Secondary qHTS assays included a CMV-luciferase reporter expressed in HEK-293 cells as well as a biochemical assay using recombinant luciferase to detect inhibitors of the reporter enzyme. Compounds that inhibit ATXN2 expression but is not cytotoxic were selected for confirmatory and secondary screens.
PROTOCOL TABLE (as described by Inglese J, Shamu CE and Guy RK. 2007)
SEQUENCE No. (e.g., 1, 2, 3, etc.); […] (e.g., Cells, Incubation, Reagent, etc.); VALUE; DESCRIPTION.
1; Cells; 4 uL; white, solid bottom, 1536-well Greiner assay plate.
2; Incubation; 2 hr; 37 degree C in 5% humidified CO2.
3; Compounds; 23 nL; Kalypsis pintool (Wako USA) equipped with a 1536-well pin head.
4; Incubation; 24 hr; 37 degree C in 5% humidified CO2.
5; Reagent; 1 uL; Gly-Phe-7-Amino-4-trifluoromethylcoumarin.
6; Incubation; 30 min; 37 degree C in 5% humidified CO2.
7; Detection; Fluorescence; ViewLux plate reader (PerkinElmer).
8; Reagent; 3 uL; SteadyGlo luciferase solution (Promega).
9; Incubation; 5 min; room temperature.
10; Detection; Luminescence; ViewLux plate reader (PerkinElmer).
NOTES (numbers refer to Sequence numbers above)
1. S2 cells expressing ATXN2-luciferase reporter were suspended in phenol-red free DMEM and dispensed in assay plates using a Multidrop Combi dispenser (Thermo Fisher Scientific).
2. Assay plates were incubated. Evaporation was prevented by covering assay plates with metal lids containing holes to allow gas diffusion.
3. Compounds were added in a dose response manner with the final concentrations of 57, 11.4, 2.28, 0.46, 0.091, 0.018, 0.0037 uM. Vehicle-only plates, with DMSO being pin-transferred to columns 5-48, were inserted uniformly at the beginning and the end of each library to monitor and record any shifts in assay performance.
5. 125 uM Gly-Phe-7-Amino-4-trifluoromethylcoumarin (MP Biomedicals) working concentration was used at a final concentration of 25 uM.
7. To assess cell viability; the assay plates were read using the ViewLux high-throughput CCD imager (PerkinElmer), wherein single end-point fluorescence measurement was acquired (excitation 405/10; emission 540/25 nm).
8. Detection reagent SteadyGlo Luciferase (Promega) was added to the assay plate.
10. Luminescence is then measured on the ViewLux imager equipped with a clear emission filter using a 2 sec exposure. All screening operations were performed on a fully integrated robotic system (Kalypsys) containing one RX-130 and two RX-90 anthropomorphic robotic arms (Staubli).
[…]
Potency is read from the fitted curve at half-maximal effect.

SMILES | Potency | activity change, negative = inhibition
COc1ccccc1NC(=O)C1=C(C)Nc2nc(SCC(=O)c3ccc(C)cc3)nn2C1c1ccccc1C (centres undefined) | inactive | –
COc1ccc(/C=C2/SC(=O)N(CCCCCC(=O)Nc3ccccc3C(=O)O)C2=S)cc1 | 10 µM (active) | –
Cc1cc(N/N=C\c2ccc(Br)cc2)nc(-n2nc(C)cc2C)n1 | 10 µM (active) | –
NN=C(NN=Cc1ccccc1)c1ccccc1 | inactive | –
CC(O)CNCCOc1cccc(Oc2ccccc2)c1 (centres undefined) | inactive | –
COc1ccc(Cc2nnc(N/N=C/c3ccccc3O)[nH]c2=O)cc1OC | 3.55 µM (active) | –
CC(OC(=O)c1ccc(Cl)cc1O)C(=O)NCCC1=CCCCC1 (centres undefined) | inactive | –
COc1cccc(-c2cccc(NC(=O)C3CCN(C4CCC4)CC3)c2)c1 | inactive | –
COC(=O)c1cc(Cl)c(NC(C)=O)cc1OC | inactive | –
COc1cc(C=CC(=O)O)ccc1O | inactive | –
CCCCCCCc1ccc(CCc2cccc(O)c2C(=O)O)cc1 | inactive | –
CCC1CCCCN1CCCNC(=O)c1cc2c(Cl)nc3ccccc3c2s1 (centres undefined) | 22.4 µM (active) and 31.6 µM (active) | –
COC(=O)Nc1nc2ccc(C(=O)C3CC3)cc2[nH]1 | inactive | –
O=C(COC(=O)CN1C(=O)C2CCCCC2C1=O)Nc1ccc(F)c(F)c1F (centres undefined) | inactive | –
CN(C)CCN(C(=O)C1=COCCO1)c1nc2ccc(Cl)cc2s1 | inactive | –
O=C(NC1=CC(=O)c2ccccc2C1=O)c1ccccc1 | 7.94 µM (active) | –
CCOC(=O)/C(=N\Nc1ccccc1[N+](=O)[O-])c1csc(Nc2ccccc2)n1 | – | -8.65% [at 11.3 µM]
COc1ccc(C(=O)NC2=NCCS2)c(OC)c1 | inactive | –
CCn1c(-c2nonc2N)nc2c(C#CC(C)(C)O)ncc(OC[C@H]3CCCNC3)c21 | inactive | –
CCCCN1CCC(CNC(=O)c2c3n(c4ccccc24)CCCO3)CC1 | inactive | –
CC(C)Cn1c(C2CC(=O)N(c3ccccc3Cl)C2)nc2ccccc21 (centres undefined) | inactive | –
COc1cc(C(=O)OC(C)C(=O)NCC2CCCCC2)cc(NC(=O)c2ccco2)c1OC (centres undefined) | 25.1 µM (active) | –
O=C(NC1CCCCC1)c1ccc(Cn2c(SCc3ccccc3)nc3cccnc32)cc1 | inactive | –
Cc1ccc(NC(=O)c2cccc(S(=O)(=O)N3CCCc4ccccc43)c2)nc1 | inactive | –
Cc1c2cnn(-c3ccccc3)c(=O)c2c(C)n1C(C)C(=O)Nc1ccc(Br)cc1F (centres undefined) | inactive | –

SMILES | Potency | activity change, negative = inhibition
Cc1nn(Cc2ccccc2Cl)c(C)c1NC(=O)Cn1nc([N+](=O)[O-])c(Cl)c1C | inactive | –
Oc1c(Cl)cc(Cl)c(Cl)c1Cc1c(O)c(Cl)cc(Cl)c1Cl | 28.2 µM (active) | –
CC(=O)c1cccc(-c2cnc3c(NC=O)cc(-c4cccc(C(=O)N(C)C)c4)cn23)c1 | inactive | –
CCOC(=O)Cn1c(=O)n(-c2ccccc2OC)c2nc(-c3cccc(F)c3)nc(C(N)=O)c21 | inactive | –
Cc1cc(C(=O)COC(=O)CCCN2C(=O)c3ccccc3C2=O)c(C)n1C | inactive | –
S=C(NCCCc1cnc[nH]1)NCCCN(Cc1ccc(Cl)c(Cl)c1)c1ccc(Br)cn1 | 15.8 µM (active) | –
COc1ccc(-c2cc(-c3ccccc3)nc3c2COc2ccc(Cl)cc2-3)cc1 | inactive | –
Cc1cccc(C)c1NC(=O)c1ccc(N)cc1 | inactive | –
Cc1cc(NC(=O)c2cccc(Cl)c2)ccc1-c1cc2ccccc2oc1=O | inactive | –
CC(CN1CCCCC1)OC(=O)c1ccccc1Cl (centres undefined) | inactive | –
CN1CCN(CCCNC(=O)c2cc3c(=O)oc4ccccc4c3s2)CC1 | inactive | –
COc1ccc(CCNC(=O)CCCn2c(=O)c3ccccc3n(Cc3ccc(C)cc3)c2=O)cc1OC | inactive | –
O=C1CC(c2ccc(F)cc2F)c2cc3c(cc2N1)OCO3 (centres undefined) | inactive | –
O=C(Nc1ccc2oc(-c3ccc(O)c(Br)c3)nc2c1)c1cc2ccccc2o1 | inactive | –
CSc1ncnc2c1ncn2CC(=O)C1CCC2C3CCC4=CC(=O)CCC4(C)C3CCC12C (centres undefined) | 22.4 µM (active) | –
O=c1oc2ccccc2cc1-c1cn(-c2ccccc2)c(=S)[nH]1 | 8.91 µM (active) | –
O=C(c1cccc(Cl)c1)N1CCN(CCc2ccncc2)CC1 | inactive | –
CCc1ccc(OC2(C)CCN(CCOc3ccc(C)cc3)C2)cc1 (centres undefined) | inactive | –
COc1ccccc1CNC(=O)c1ccc(NC(=O)N2CC(C)Sc3ccccc32)cc1 (centres undefined) | inactive | –
CC(C)OCCCn1c(SCC(=O)c2ccccc2)nc2c(sc3ccccc32)c1=O | inactive | –
CCc1ccc(Nc2nn3c(=O)c4cc5c(cc4nc3s2)OCO5)cc1 | inactive | –
C=C1C(=CC=C2CCC[C@]3(C)[C@@H]([C@H](C)C=C[C@H](C)C(C)C)CC[C@@H]23)C[C@@H](O)C[C@@H]1O | inactive | –
COc1cc(Cl)cn2c(-c3cccc(NC4CNC4)n3)cnc12 | inactive | –
CCc1nc2c(OCCC3CCCCC3)cccn2c1N(C)C(=O)c1ccco1 | inactive | –
